Screens from PubChem.
A selection: hits, their analogues and other compounds. The true share with any hit is near 1.3%.
AmpC inh detg: blocks E. coli AmpC beta-lactamase in detergent assay | P00811 | AID 485294 | AmpC hydrolysis of nitrocefin, absorbance 480 nm, 0.01% Triton | Potency, µM (series often up to 114 µM), most hits filed as inhibitors | 370,000 compounds, 0.041% hits; further: nearly all actives have a fitted effect of over 25% in size
Target sequence (P00811 whole entry, looked up): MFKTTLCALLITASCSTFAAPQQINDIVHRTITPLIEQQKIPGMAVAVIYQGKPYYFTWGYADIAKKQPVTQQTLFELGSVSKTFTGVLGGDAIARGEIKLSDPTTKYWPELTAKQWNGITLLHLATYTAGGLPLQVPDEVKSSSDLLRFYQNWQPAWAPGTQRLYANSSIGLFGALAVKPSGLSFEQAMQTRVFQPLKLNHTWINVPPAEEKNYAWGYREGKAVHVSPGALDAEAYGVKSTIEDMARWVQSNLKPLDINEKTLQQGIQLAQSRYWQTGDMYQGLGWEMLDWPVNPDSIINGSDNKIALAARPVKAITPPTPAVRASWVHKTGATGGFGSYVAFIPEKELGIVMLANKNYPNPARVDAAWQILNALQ
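20 mM phosphate pH 7.0 + 0.01% (detergent screen) or 0.0001% Triton X-100; 5.3 nM AmpC reagent; cpd preinc 15 min RT; nitrocefin (800 uM stock) to start; A480 q20 s × 4 min; Activity was normalised to no-enzyme and no-compound control wells.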
SARS PLpro yeast: inhibitors of SARS-CoV papain-like protease in yeast; 330,000 compounds, 0.19% hits; Potency, µM (titrated, usually from 32.9 µM), most hits filed as activators; S. cerevisiae expressing SARS-CoV PLpro, growth rescue; calls by dose curve; further: nearly all actives have a fitted effect of over 55% in size
VACV mCherry inh: inhibitors of vaccinia virus infection (mCherry reporter signal); Vaccinia virus mCherry reporter infection, fluorescence; Potency, µM (doses to about 36.5 µM), hits mostly inhibitors; 310,000 compounds, 0.63% hits; AID 720579; calls by dose curve; tested in A549 cells; further: nearly all actives have a fitted effect of over 35% in size
Vaccinia Venus: inhibitors of vaccinia virus (Venus reporter); Potency, µM (series often up to 36.5 µM), usual class: inhibitors; 330,000 compounds, 0.46% hits; Vaccinia virus Venus reporter expression, fluorescence; AID 720580; calls by dose curve; tested in A549 cells; further: nearly all actives have a fitted effect of over 30% in size
AmpC no deterg: inhibitors of E. coli AmpC beta-lactamase without detergent | P00811 | AmpC nitrocefin hydrolysis, absorbance 480 nm, 0.0001% Triton | Potency, µM (series often up to 57.1 µM), actives largely listed as inhibitors | 330,000 compounds, 0.52% hits | AID 485341; further: nearly all actives have a fitted effect of over 20% in size
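20 mM phosphate pH 7.0 + 0.01% (detergent screen) or 0.0001% Triton X-100; 5.3 nM AmpC reagent; cpd preinc 15 min RT; nitrocefin (800 uM stock) to start; A480 q20 s × 4 min; Activity was normalised to no-enzyme and no-compound control wells.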
AMA1-RON2 inh: AMA1-RON2 (P. falciparum) interaction inhibition; 360,000 compounds, 0.2% hits; AID 720542; AlphaScreen AMA1-biotinylated RON2 peptide binding; Potency, µM (doses to about 58.2 µM), actives largely listed as inhibitors; further: nearly all actives have a fitted effect of over 45% in size
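AMA1 (3D7) with his tag at 25 nM final met compounds first, then biotinylated RON2 peptide at 25 nM; detection used donor plus acceptor beads, 10 µg/mL apiece, read by AlphaScreen after 30 min at room temperature.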
A number is an active result; - = inactive; ? = inconclusive; . = not tested or not shown; [ ] = dose if it differs, or a comment. Unless noted, the call rests on the fitted dose curve; in most records, active means well fitted curve in the direction sought with a large enough effect; inconclusive means small, poorly fitted or top-dose-only effect, or another doubt; inactive means no such curve, though single readings can be large; an effect the other way counts as inactive or inconclusive.

SMILES	AmpC inh detg	SARS PLpro yeast	VACV mCherry inh	Vaccinia Venus	AmpC no deterg	AMA1-RON2 inh
CCC1CN(CCNC(=O)c2cccc(N3CCCC3=O)c2)Cc2cc(OC)ccc2O1 (stereo not given)	.	.	-	-	.	.
O=C(Nc1ccccc1N1CCOCC1)c1ccc([N+](=O)[O-])o1	-	-	11µM	?	-	-
CC(C)c1ccccc1NC(=O)COC(=O)c1c2c(nc3ccccc13)CCN(Cc1ccccc1)C2	-	-	.	.	3.5µM	-
CCc1nc2ccc(C(=O)NC3CCN(Cc4ccccc4)CC3)cn2c1N(C)Cc1ccc(N(C)C)cc1	.	.	-	-	.	22µM
COC(=O)c1cccc(-c2cc(Cl)c3c(c2)CC(CNC(=O)c2cccnc2)O3)c1 (stereo not given)	.	.	-	-	.	.
CCOC(=O)N1CCN(c2cc3[nH]c(=S)[nH]c3cc2F)CC1	?	-	.	.	-	-
O=C(NCC1Cc2cccc(-c3ncccn3)c2O1)C1CCCO1 (stereo not given)	.	.	-	-	.	.
S=C(Nc1ccc(Cl)c(Cl)c1)NC1CCN(Cc2ccccc2)CC1	?	-	.	14µM	-	-
CC1=C(C(=O)OC2CCCC2)C(c2ccccc2C(F)(F)F)CC(=O)N1 (stereo not given)	-	.	-	-	.	.
Nc1ccc(/C=C/c2ccnc3ccccc23)c(N)c1	.	.	-	-	.	.
Cc1ccc(C(=O)OC2OC(=O)C(Cl)=C2N2CCOCC2)cc1 (stereo not given)	11µM	-	-	-	-	-
CCOC(=O)c1ccc(N2C(=O)c3[nH]nc(-c4ccc(OC)cc4)c3C2c2ccc(C)cc2)cc1 (stereo not given)	-	.	?	?	.	.
CC(C)(C)c1ccc(C(=O)NCCCN2CCN(CCCNC(=O)c3ccc(C(C)(C)C)cc3)CC2)cc1	-	-	?	11.2µM	-	-[2.32 µM]
NC(=S)N/N=C/c1ccc(-n2nncc2-c2ccc(Cl)cc2)cc1	-	10µM	0.79µM	1.1µM	-	-
Cc1nnc(N/N=C/c2ccccc2F)n1N	-	-	.	.	-	-
COc1cc(=O)n2c(c1C(=O)N(C)Cc1nonc1C)CCN(CC1CC=CCC1)CC2 (stereo not given)	.	.	-	-	.	.
Cn1ccc2cc(-c3ccc4ncnc(NCc5cccc(F)c5)c4c3)ccc21	-	-	.	.	-	.
O=C(N/N=C/C=C\c1ccccc1[N+](=O)[O-])c1cc(-c2ccc3ccccc3c2)n[nH]1	-	-	?	?	10µM	-
O=C(NNS(=O)(=O)c1cccc(Cl)c1)c1cc(-c2ccc(F)cc2)nc2ccccc12	-	-	-	-	13µM	-
O=C(Nc1nc(-c2ccco2)c(-c2ccco2)s1)C1CCC1	?	-	-	-	32µM	?
O=C(NCc1cccnc1)C1c2ccccc2C(=O)N1C1CCCC1 (stereo not given)	?	-	-	-	20µM	-
O=C(CSc1nc2ncc(Br)cc2[nH]1)c1cccc([N+](=O)[O-])c1	?	-	-	-	31.6µM	-
CC(O)(COc1ccccc1)c1ccc2c(c1)CN(Cc1cccn1-c1ccccn1)CCO2 (stereo not given)	.	.	-	-	.	.
CN(C)c1ccc(CC(=O)N2CCCC(c3cc(C(=O)Nc4ccc(C(C)(C)C)cc4)no3)C2)cc1 (stereo not given)	.	.	-	?	.	13µM
O=[N+]([O-])c1ccc(N2CCN(Cc3ccccc3)CC2)s1	-	-	-	-	-	-
CCOc1ccc(-n2c(=O)[nH]cc(C(=O)N3CCc4ccccc43)c2=O)cc1	-	-	?	2.8µM	-	-
O=C(O)CC1(CC(=O)N2CCOCC2)CCCC1	35µM	-	-	-	-	-
O=C(N/N=C/c1ccc(F)cc1)c1cc(-c2ccccn2)nc2ccccc12	-	-	-	-	-	-
CCCC(=O)Nc1ccc2c(c1)C(=O)NC2=O	-	-	-	-	45µM	-
Cc1ccc(CN2C(=O)c3ccccc3C2C(=O)NCc2cccnc2)cc1 (stereo not given)	-	-	-	-	-	-
